Results as given in PubChem BioAssay (Tox21).
Results filed as inconclusive are left out. A number with no mark means an inactive call. Activity calls are given as the source filed them. The call rests on the fitted dose curve; in most records, active means well fitted inhibition curve with a large enough effect in the repeat runs; inconclusive means weak or mixed curves, or effect the other way; inactive means no such curve, though single readings can be large or run the other way.

Molecular target: Nuclear receptor subfamily 1 group I member 3 (Homo sapiens) (UniProt Q14994)
Assay: qHTS assay to identify small molecule antagonists of the constitutive androstane receptor (CAR) signaling pathway (AID 1224838);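 further: HepG2 cells stably expressing hCAR with CYP2B6 luciferase reporter stimulated by CITCO; nearly all actives have a fitted effect of over 40% in size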
Conditions: HepG2-CYP2B6-hCAR luciferase, CITCO-stimulated, 24 h; series mostly up to 92.4 µM; activity, negative = inhibition: at the top concentration
Text: U.S. Tox21 Program National Center for Advancing Translational Sciences [NCATS] NIH Chemical Genomics Center [NCGC] U.S. Environmental Protection Agency [EPA] National Institutes of Environmental Health Sciences [NIEHS] National Toxicology Program [NTP] U.S. Food and Drug Administration [FDA] Tox21 Assay Overview: The constitutive androstane receptor (CAR) is a nuclear receptor which regulates multiple drug metabolizing enzymes (DMEs) and transporters. Activating CAR will generally increase the transcription and subsequent translation of CYP2B6 and CYP3A4. These two DMEs represent about 50% of the drug metabolizing potential in the body. When CAR is deactivated, the metabolizing potential in the body will decrease, subsequently increasing the toxicity in the body or lowering the therapeutic potential of a pro-drug. Recently, there have also been studies performed indicating CARs role in energy metabolism and cancer therapy. Therefore, inhibiting CARs activity could have a potential effect on diabetes and cancer. Identifying environmental toxins and compounds which modulate CAR, through the use of the Tox21 10K compound collection, will be an important step in determining the toxicity and potential therapeutic effects these factors will have on the human body.
Tox21 Assay Protocol Summary: A double-stable (hCAR and CYP2B6-2.2kb) transfected cell line, derived from human hepatoma (HepG2) cells, was utilized for the duration of the quantitative high-throughput screens. The HepG2-CYP2B6-hCAR cells suspended in DMEM culture medium supplemented with 10% FBS, 5 ug/mL blasticidin, 0.5 mg/mL geneticin, 100 U/mL penicillin and 100 ug/mL streptomycin were dispensed at 2500 cells/4 uL/well in 1536-well white solid bottom plates using a Multidrop Combi. After the assay plates were incubated at 37 C/5% CO2 for 4 hrs, 23 nL of compounds at 15 concentrations (from 5-48 columns) or positive control (from 1 to 4 columns) were transferred to the assay plates using a Pintool station. One uL of CITCO, was added using a Flying Reagent Dispenser to generate a final concentration of 50 nM CITCO inside each well. After a 24 hr incubation period at 37 C/5% CO2, four uL of ONE-Glo reagent was added into the assay plates using a Flying Reagent Dispenser. After a 30 min incubation period at room temperature, the luminescence intensity in the assay plates was measured using a ViewLux plate reader.
On the % scale 0 is the no-effect control and ±100 the full control effect; potency means the concentration at half of the fitted maximal effect.

Nuclear receptor subfamily 1 group I member 3 (Homo sapiens), sequence (Q14994 whole entry, looked up): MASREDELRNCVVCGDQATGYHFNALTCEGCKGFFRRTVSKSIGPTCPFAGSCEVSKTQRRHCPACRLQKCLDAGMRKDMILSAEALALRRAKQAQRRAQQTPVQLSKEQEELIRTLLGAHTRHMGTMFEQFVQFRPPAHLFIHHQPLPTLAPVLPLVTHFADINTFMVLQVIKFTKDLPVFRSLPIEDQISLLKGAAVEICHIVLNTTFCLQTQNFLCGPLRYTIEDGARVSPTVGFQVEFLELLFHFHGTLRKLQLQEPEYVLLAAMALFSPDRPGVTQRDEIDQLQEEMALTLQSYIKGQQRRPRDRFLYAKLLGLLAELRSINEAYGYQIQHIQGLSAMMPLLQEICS

Q: How did the “activity, negative = inhibition” value turn out when `C[C@]12CC[C@H]3[C@@H](CCC4=CC(=O)CC[C@@H]43)[C@@H]1CC[C@@H]2OC(=O)CCC1CCCCC1` was run?
A: The value was -11% [at 42.5 µM].

Q: How did the “activity, negative = inhibition” value turn out when `CCCCc1c(C)nc(NCC)nc1OS(=O)(=O)N(C)C` was run?
A: Its value is 72.2%.

Q: For `CNC(C)Cc1ccccc1OC` (stereo not given), which “activity, negative = inhibition” value is on record?
A: Its value is -8.62% [at 42.5 µM].

Q: Which “activity, negative = inhibition” value does the source give for `COC(=O)c1cncn1C(C)c1ccccc1` (stereo not given) here?
A: Its value is 47.3% [at 42.5 µM].

Q: For `O=[N+]([O-])c1cc(C(F)(F)F)cc([N+](=O)[O-])c1Cl`, which “activity, negative = inhibition” value is on record?
A: The value was 59.8%.

Q: With `CC(C)(Cl)[N+](=O)[O-]` as the molecule, how does the “activity, negative = inhibition” value read?
A: The value was 43.9%.

Q: `CCCCCCCCCCOC(=O)c1ccccc1C(=O)OCCCCCCCCCC` was tested. Which “activity, negative = inhibition” value did it give?
A: The value was 6.97%.

Q: Which “activity, negative = inhibition” value does the source give for `COc1c(C(C)(C)C)cc([N+](=O)[O-])c(C)c1[N+](=O)[O-]` here?
A: The value was 35.8%.

Q: For `Nc1ccc(N=Nc2ccc(-c3ccc(N=Nc4c(S(=O)(=O)O)cc5cc(S(=O)(=O)O)c(N=Nc6ccccc6)c(O)c5c4N)cc3)cc2)c(N)c1`, which “activity, negative = inhibition” value is on record?
A: Its value is -7.28% [at 42.5 µM].

Q: For `CC(C)N(CCC(C(N)=O)(c1ccccc1)c1ccccn1)C(C)C` (stereo not given), which “activity, negative = inhibition” value is on record?
A: Its value is 24% [at 42.5 µM].

Q: How did the “activity, negative = inhibition” value turn out when `O=C(NCc1cccnc1)Nc1ccc([N+](=O)[O-])cc1` was run?
A: The value was 124%.

Q: For `CC(c1ccc(O)cc1)(c1ccc(O)cc1)c1ccc(O)cc1`, which Potency is on record?
A: Its Potency is 9.69 µM (active).

Q: How did the “activity, negative = inhibition” value turn out when `O=C(O)C1(c2ccc3c(c2)OC[C@H](Cc2ccc(-c4ccccc4)cc2)[C@H]3O)CCCC1` was run?
A: The value was 1.51%.

Q: Which “activity, negative = inhibition” value does the source give for `COc1ccc(-c2ccccc2)cc1NNC(=O)OC(C)C` here?
A: The value was 143%.

Q: For `CCC(COC(=O)c1cc(OC)c(OC)c(OC)c1)(c1ccccc1)N(C)C` (stereo not given), which “activity, negative = inhibition” value is on record?
A: The value was 43.1% [at 42.5 µM].

Q: `Nc1ccc([N+](=O)[O-])cc1[N+](=O)[O-]` was tested. Which “activity, negative = inhibition” value did it give?
A: Its value is 42.3%.

Q: `CCCCCCCCOC(=O)c1ccc(C(=O)OCCCCCCCC)c(C(=O)OCCCCCCCC)c1` was tested. Which “activity, negative = inhibition” value did it give?
A: The value was -6.62%.

Q: `COC(N)=O` was tested. Which “activity, negative = inhibition” value did it give?
A: Its value is -0.782%.

Q: With `c1ccc(CN2CCNCC2)cc1` as the molecule, how does the “activity, negative = inhibition” value read?
A: Its value is 25.2% [at 240 µM].

Q: For `C[C@@H]1CC[C@H]2[C@@H](C)C(=O)O[C@@H]3O[C@@]4(C)CC[C@@H]1[C@]32OO4`, which “activity, negative = inhibition” value is on record?
A: Its value is 27.8% [at 42.5 µM].

Q: How did the “activity, negative = inhibition” value turn out when `CC1(C)CCC(Cc2ccc(Cl)cc2)C1(O)Cn1cncn1` (stereo not given) was run?
A: The value was 35.7%.

Q: `CC(C)(CCl)C(=O)Cl` was tested. Which “activity, negative = inhibition” value did it give?
A: Its value is 15.4%.

Q: For `COCCOCCO`, which “activity, negative = inhibition” value is on record?
A: The value was 9.87%.

Q: Which “activity, negative = inhibition” value does the source give for `CCOc1ccc(C(C)(C)COCc2cccc(Oc3ccccc3)c2)cc1` here?
A: Its value is 53.7%.

Q: For `CCOP(=O)(OCC)Oc1ccc([N+](=O)[O-])cc1`, which Potency is on record?
A: Its Potency is “inactive”.

Q: Which “activity, negative = inhibition” value does the source give for `CNP(=O)(OC)Oc1ccc(C(C)(C)C)cc1Cl` (stereo not given) here?
A: Its value is 87.8%.

Q: Which “activity, negative = inhibition” value does the source give for `O=NN1CCNCC1` here?
A: Its value is 16.3%.

Q: With `CO/N=C(/C(=O)OC)c1ccccc1COc1ccccc1C` as the molecule, how does the “activity, negative = inhibition” value read?
A: Its value is -5.59%.

Q: How did the “activity, negative = inhibition” value turn out when `O=C(CBr)Nc1ccc(Cl)cc1C(=O)c1ccccc1F` was run?
A: The value was 114% [at 42.5 µM].

Q: How did the Potency turn out when `O=C(N[C@H](c1ccccc1)[C@@H]1CN2CCC1CC2)c1c(Cl)ccc(C(F)(F)F)c1Cl` was run?
A: Its Potency is 13.9 µM (active).

Q: For `C=CC(=O)OCC(C)O` (stereo not given), which “activity, negative = inhibition” value is on record?
A: The value was 17.5%.

Q: With `OCCCBr` as the molecule, how does the “activity, negative = inhibition” value read?
A: The value was -17.6%.

Q: Which “activity, negative = inhibition” value does the source give for `CC1(C)[C@H](C=C(Cl)Cl)[C@@H]1C(=O)O[C@@H](C#N)c1cccc(Oc2ccccc2)c1` here?
A: The value was -17.3%.

Q: How did the Potency turn out when `CC(C)(C)c1cc([N+](=O)[O-])cc([N+](=O)[O-])c1O` was run?
A: Its Potency is 17.2 µM (active).

Q: With `NS(=O)(=O)C(F)(F)C(F)(F)C(F)(F)C(F)(F)C(F)(F)C(F)(F)C(F)(F)C(F)(F)F` as the molecule, how does the “activity, negative = inhibition” value read?
A: The value was -28.5%.

Q: Which “activity, negative = inhibition” value does the source give for `NCCCNCCCN` here?
A: The value was -3.25%.

Q: How did the “activity, negative = inhibition” value turn out when `CC(C)N(C(=O)COc1nnc(C(F)(F)F)s1)c1ccc(F)cc1` was run?
A: Its value is 29.2%.

Q: With `CC(=O)c1cc2c(cc1C)C(C)(C)C(C)CC2(C)C` (stereo not given) as the molecule, how does the “activity, negative = inhibition” value read?
A: The value was 79.2%.

Q: `C=C(C#N)CCC#N` was tested. Which “activity, negative = inhibition” value did it give?
A: Its value is 20.2%.

Q: `Sc1ccccc1Cl` was tested. Which “activity, negative = inhibition” value did it give?
A: The value was -14.3% [at 42.5 µM].
